We go through 94 compounds from PubChem BioAssay AID430 (Sanford-Burnham Center for Chemical Genomics, 2006).

Screen size: about 63,000 compounds; about 1,100 (1.7%) were called active. The full list was thinned out, with actives kept by preference. Measured potencies and affinities stand elsewhere. A number with no mark means an inactive call. Rule as the data show it: active = cytotoxicity above about 50%; inactive = the rest.

A short description of this test: HPDE-C7 pancreatic duct cell viability loss – fluorescence, HTS (AID 430).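 Also: cells exposed to compound for 48 hours before viability readout; 0% = vehicle and 100% = reference cytotoxic drug.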 The conditions noted are these: HPDE-C7 pancreatic duct cells viability, at 10 µM, stronger effect = higher value.
With `CCOC(=O)CS(=O)(=O)c1nc(-c2ccccc2)cc(C(F)(F)F)n1`, the cytotoxicity was 27.1%.
For the compound `O=C(CSc1nnc(-c2cccs2)o1)N1CCCc2ccccc21`, the cytotoxicity is -17.8%.
For the compound `N#Cc1c(N)oc(-c2ccccc2)c1-c1ccccc1`, the cytotoxicity was -7.1%.
Consider `COc1ccc(CCNC(=O)CSc2nnnn2Cc2ccc3c(c2)OCO3)cc1OC`, for which the cytotoxicity was -16.4%.
The value for `CCn1c2c(c3cc(Cl)ccc31)CCCC2=O` was -0.8%.
Next, `COc1ccc(OC)c(-c2cc(C(=O)Nc3c(C)nn(Cc4ccc(Cl)cc4)c3C)no2)c1`: 17.1%; `Cc1ccc2c(c1)NCCO2`: 5.4%.
The value for `COc1ccccc1-c1cc(C(F)(F)F)nc(N2CCOCC2)n1` was -5.9%; that for `Cc1nc(NC2=NCN(C3CCCCC3C)CN2)nc2ccccc12` (centres undefined) was -2.8%; that for `CC(C)c1ccc(O)c(N)c1` was 6.8%.
Consider `CCCNC(=O)c1cc(-c2ccco2)on1`, for which the cytotoxicity is -2.4%.
Next, `CC(=O)c1ncnn1CC(=O)c1ccc(Cl)cc1Cl`: 13.6%; `COc1ccc(NC(=O)c2cccc(-n3cnnn3)c2)cc1`: -1.7%; `CCCCN(C)S(=O)(=O)c1ccc(C(=O)Nc2nnc(-c3cccs3)o2)cc1`: 59.9% (active).
As to `COc1ccccc1C(=O)NCCn1cc(SCC(=O)Nc2nnc(C)s2)c2ccccc21`, the cytotoxicity was -8%.
Consider `COc1cc(-c2cc(C(=O)N3CCN(c4ccccn4)CC3)c3ccccc3n2)cc(OC)c1OC`, for which the cytotoxicity was 14.4%.
In the case of `CC(=O)Nc1nc(C)c(-c2csc(Nc3ccc(O)cc3)n2)s1`, the cytotoxicity is 58.6% (active).
For the compound `Cc1cc(C)c2c(=O)n(CC(=O)NCCCN3CCN(c4ccccc4F)CC3)sc2n1`, the cytotoxicity is 88.5% (active).
As for `NC1=NC2(CCCCC2)n2c(nc3ccccc32)N1`, the cytotoxicity is 11.9%.
Turning to `CC(CN1CCOCC1)OC(=O)c1ccc2c(c1)OCCO2` (centres undefined), the cytotoxicity was 4.5%.
In the case of `O=C(c1cccc2ccccc12)N1CCN(CC2CC=CCC2)CC1` (centres undefined), the cytotoxicity was -22%.
As for `CC1(C)CC(=O)C=C(Nc2ccccc2F)C1`, the cytotoxicity is 1.2%.
As for `CCOC(=O)N1CCC(NCCNC(=O)c2cccs2)CC1`, the cytotoxicity was -6.4%.
For the compound `COC(=O)c1ccc(CSc2nnc(Nc3ccccc3OC)s2)o1`, the cytotoxicity is 43.6%.
Next, `Cc1[nH]c2ccc(-c3nnc(SCC(=O)N4CCCc5ccccc54)o3)cc2c1C`: -10.5%; `COc1ccc(Cn2nnnc2CN2CCOCC2)cc1`: -5.5%; `COc1ccc(N2C(=O)CC(N3CCN(C4CCc5ccccc5C4)CC3)C2=O)cc1` (centres undefined): -10.3%.
For `Cc1ccc(S(=O)(=O)N2CCN(C(=O)CSc3nc4ccccc4o3)C2)cc1`, the cytotoxicity is -14.7%.
With `C=CCOC(=O)C1=C(C)NC(SCC(=O)N(CC)CC)=C(C#N)C1c1ccco1` (centres undefined), the cytotoxicity was 12.7%.
As for `CCOC(=O)C(C#N)c1ccccn1` (centres undefined), the cytotoxicity was -13.9%.
The value for `Cc1ccc(C)c(NC(=O)c2nnn(Cc3ccccc3C)c2N)c1` was 1.7%; that for `CCN1CCN(c2cc(=O)n(C3CCCCC3)c(=O)[nH]2)CC1` was -14.2%; that for `CCOc1ccc(C(=O)NCC2CCCO2)cc1` (centres undefined) was 1.4%.
As for `Cc1ccc2occ(CN3CCN(c4ccccc4)CC3)c(=O)c2c1`, the cytotoxicity is -17%.
On to `COc1ccc(CNC(=O)C2CCCN2S(=O)(=O)c2ccccc2)cc1` (centres undefined), for which the cytotoxicity was -10.6%.
In the case of `O=C(c1cc(-c2ccco2)on1)N1CCN(c2ccccc2)CC1`, the cytotoxicity is 13.6%.
Next, `COc1ccc(C(C(=O)OC(C)CN(C)C)c2ccccc2)cc1` (centres undefined): 4.3%; `Cc1cc(C(=O)COC(=O)C2=COCCO2)c(C)n1-c1ccc2c(c1)OCO2`: -7.4%; `COc1ccc(Br)cc1S(=O)(=O)N(CC(=O)N1CCOCC1)c1ccccc1`: -5.3%.
Regarding `CCOCCCNC(=O)N[C@@H](Cc1ccccc1)C(=O)OC`, the cytotoxicity is 0.6%.
Regarding `CSc1nc2ccc(S(=O)(=O)NC3CCCCC3)cc2s1`, the cytotoxicity is 6.9%.
For the compound `COc1cccc(N2CC(O)=C(c3nc4ccccc4c(=O)[nH]3)C2=N)c1`, the cytotoxicity is 54.2% (active).
On to `Cc1ccc(NC(=O)CSc2nnc(CNC(=O)c3c(F)cccc3Cl)o2)cc1`, for which the cytotoxicity was -9.7%.
For `CC(=O)N1CCN=C1SCc1ccccc1`, the cytotoxicity was 3%.
`CCCSc1nnc(Sc2nnnn2-c2ccccc2)s1`: the cytotoxicity is 81% (active).
The value for `Cc1cc(Cl)ccc1OCC(=O)N1CC(C)CC(C)C1` (centres undefined) was -10.4%.
Next, `COc1ccc(OC)c(NC(=O)CSC2=C(C#N)C(c3ccco3)C3=C(CCCC3=O)N2)c1` (centres undefined): -1.5%; `COc1ccc(C(=O)n2c(-c3ccco3)nc3ccccc32)cc1`: 66.4% (active); `Cc1cc(N2C(=O)C(=O)/C(=C(/O)c3ccc(Cl)cc3)C2c2cccc(Br)c2)no1` (centres undefined): 56.2% (active).
Turning to `CCCOc1ccccc1C1CC(=O)Nc2cc3c(cc21)OCCO3` (centres undefined), the cytotoxicity is 63% (active).
As to `Cc1cc(NC(=O)CCC(=O)N(c2ccccc2)C(C(=O)NCC2CCCO2)c2cccnc2)no1` (centres undefined), the cytotoxicity is -0.6%.
Regarding `COc1ccc2c(c1)sc1nc(-c3ccccc3)cn12`, the cytotoxicity is 53.2% (active).
For the compound `Fc1cccc(Cl)c1CSc1nnnn1-c1ccc2c(c1)OCO2`, the cytotoxicity was 53.7% (active).
The value for `O=S(=O)(Nc1cccc2cccnc12)c1ccc(S(=O)(=O)N2CCCC2)cc1` was 57.1% (active).
Regarding `COc1cc(Cl)ccc1S(=O)(=O)n1nc(C)cc1C`, the cytotoxicity was 7.8%.
Turning to `COc1ccc(N2CCN(C(=O)CCNS(=O)(=O)c3ccc(Br)s3)CC2)cc1`, the cytotoxicity is -17.4%.
With `COc1ccccc1N1CCN(C(=O)c2cc3n(n2)C(C(F)(F)F)CC(c2ccco2)N3)CC1` (centres undefined), the cytotoxicity was -21.5%.
Turning to `CC(=O)Nc1ccc(NC(=O)Oc2ccccc2)cc1`, the cytotoxicity is -2%.
As for `COc1ccc(C2C(C#N)=C(SC)NC3=C2C(=O)CC(C)(C)C3)cc1` (centres undefined), the cytotoxicity is -11.2%.
As for `COc1ccc(-c2nsc3c(N4CCCC4)ncnc23)cc1`, the cytotoxicity was 7.9%.
The value for `CCCC(=O)Nc1cc(OC)c(OC)cc1C(=O)O` was 6.8%.
Take `Cc1c(NC(=O)Nc2cccc(Cl)c2)c(=O)n(-c2ccccc2)n1C`: the cytotoxicity is -2.1%.
Take `COc1ccc(OC)c(C2C(C#N)=C(N)Oc3cc(N)ccc32)c1` (centres undefined): the cytotoxicity was -0.7%.
In the case of `CCSC1=C(C#N)C2(CCCC2)C(C#N)=C(N)N1`, the cytotoxicity was -1.6%.
For `COc1ccc(-c2ccc(NCCC3=CCCCC3)nn2)cc1OC`, the cytotoxicity was 18.1%.
For the compound `COc1ccc(C(=O)C(c2ccccc2)N2CCOCC2)cc1` (centres undefined), the cytotoxicity was -4.6%.
Take `COc1cccc2[nH]c3c(N4CCN(Cc5ccc6c(c5)OCO6)CC4)ncnc3c12`: the cytotoxicity was 47.6%.
`CCOC(=O)CSc1nnc([C@H](CC(C)C)NC(=O)OC(C)(C)C)o1`: the cytotoxicity is 1.4%.
`COc1ccc(C(CNC(=O)Cc2cc(OC)c(OC)c(OC)c2)N2CCCC2)cc1` (centres undefined): the cytotoxicity was -31.8%.
Next, `CS(=O)(=O)c1ncc(Cl)c(C(=O)Nc2ccc(N3CCOCC3)cc2)n1`: 72.4% (active); `O=C(CSCc1cccc(Br)c1)N1CCOCC1`: -8.7%; `COc1ccc(C2CC(C(F)(F)F)n3nc(C(=O)Nc4ccc5c(c4)OCO5)cc3N2)cc1` (centres undefined): -7%.
Consider `Cc1ccc2nc(SCCC#N)nc(C)c2c1`, for which the cytotoxicity is -10.1%.
Consider `O=C(Cc1ccc(S(=O)(=O)N2CCOCC2)s1)Nc1ccc2c(c1)CCC2`, for which the cytotoxicity is 3.3%.
The value for `Cc1ccc2c(c1)-c1c(ssc1=S)C(C)(C)N2C(=O)CSc1nncn1C` was -1.2%; that for `Cc1ccc(S(=O)(=O)NCC(C)NS(=O)(=O)c2ccc(C)cc2)cc1` (centres undefined) was -44.3%; that for `CCC(=O)Nc1c(C#N)c2nc3ccccc3nc2n1C1CCCCC1` was 2%.
As to `Nc1nonc1-c1nc2ccccc2n1CC(=O)NC1CCCC1`, the cytotoxicity is 0%.
Next, `COc1ccccc1-c1cc(C(F)(F)F)nc(S(=O)(=O)CCCC(=O)Nc2cc(C)on2)n1`: 38.2%; `Cc1csc(NC(=O)c2ccco2)n1`: -14.7%; `CC1CC(C)CN(c2oc(-c3ccccc3Cl)nc2C#N)C1` (centres undefined): 2.5%.
As for `Cc1cc2cc(CNC(=O)c3ccc(Br)o3)ccc2n1C`, the cytotoxicity is -1.5%.
The value for `COc1ccc(CCNc2nnc(Sc3nnnn3-c3ccccc3)s2)cc1OC` was 53.9% (active).
Take `c1coc(-c2nnc(SCc3nc4ccccc4[nH]3)o2)c1`: the cytotoxicity was 65.9% (active).
Next, `COc1ccc(OC)c(NC(=O)CN(c2ccc(C)cc2)S(=O)(=O)c2c(C)noc2C)c1`: 4.3%; `CC1(C)CC(=O)C2=C(C1)Oc1ncn(CCCn3ccnc3)c(=N)c1C2c1ccccc1` (centres undefined): 5.8%; `O=C(CSc1c2c(nc3ccc(Cl)cc13)CCCC2)N1CCN(C(=O)c2ccco2)CC1`: 106% (active).
As for `Cc1ccc(S(=O)(=O)NCC(=O)N2CCCCC2)cc1`, the cytotoxicity is -15.4%.
`C=CCn1c(O)c(C(CC)=NCc2cccnc2)c(=O)[nH]c1=O`: the cytotoxicity is -2.2%.
Next, `O=C(Nc1c(F)cc(F)cc1Br)c1cc(-c2ccco2)on1`: 58.5% (active).
Take `O=C(NCc1ccc2c(c1)OCO2)c1cccc(Cl)c1`: the cytotoxicity was -4.3%.
As to `CCn1nc(NC(=O)c2ccncc2)c2cc3ccc(C)cc3nc21`, the cytotoxicity is -0.2%.
For the compound `CCc1ccc(-c2nc(CN3CCCC(C(=O)NCCc4ccc(OC)c(OC)c4)C3)c(C)o2)cc1` (centres undefined), the cytotoxicity was 7%.
Turning to `COc1nc(NC23CC4CC(CC(C4)C2)C3)nc(OC)n1`, the cytotoxicity is -8%.
